The text below walks through data of PubChem BioAssay (NCATS).

Results filed as inconclusive are left out. A call without a number means that no potency is given here. Values without a mark were called inactive. Activity calls are given as the source filed them. The call rests on the fitted dose curve; in most records, active means well fitted inhibition curve with a large enough effect; inconclusive means small, poorly fitted or top-dose-only effect; inactive means flat fitted curve, though single readings scatter.

This test in a line: Primary qHTS for inhibitors of nuclear receptor binding SET domain protein 2 (NSD2) in an isogenic RCH-ACV NSD2 p.E1099K mutant (9B) (AID 1645876). Further: nearly all actives have a fitted effect of over 70% in size. The settings on record: RCH-ACV (leukaemia line) NSD2 E1099K (9B) viability, CellTiter-Glo, 72 h; series mostly up to 44.9 µM. For orientation: qHTS replaces the single test concentration by a dilution series.
For the compound `C/C=C(\C)C(=O)OCC1OC(OC2OC(COC(=O)/C(C)=C/C)C(OC3OC(CO)C(OC(=O)/C(C)=C/C)C(OC(=O)/C(C)=C/C)C3O)C(O)C2O)C(O)C(O)C1OC1OC(CO)C(OC(=O)/C(C)=C/C)C(OC(=O)/C(C)=C/C)C1O` (configuration not stated), the activity change, negative = viability loss was -4.2% [at 9.23 µM]. Regarding `C[C@@H]1O[C@@H](O[C@H]2[C@H](O[C@H]3[C@H](O[C@H]4CC[C@@]5(C)C(CC[C@]6(C)C5CC=C5[C@@H]7CC(C)(C)CC[C@]7(C(=O)O[C@@H]7O[C@H](CO)[C@@H](O[C@@H]8O[C@@H](C)[C@H](O)[C@@H](O)[C@H]8O)[C@H](O)[C@H]7O)CC[C@]56C)C4(C)C)OC[C@H](O)[C@@H]3O)O[C@H](CO)[C@@H](O)[C@@H]2O)[C@H](O)[C@H](O)[C@H]1O` (some centres not stated), the activity change, negative = viability loss was -8.33% [at 9.23 µM]. Consider `C=C1C[C@]23C[C@H]1CC[C@H]2[C@@]1(C)CCC[C@@]2(C)C(=O)O[C@@H]([C@@H]3O)[C@@H]12`, for which the Potency result is “inactive”.

As to `O=C1CCC(=O)N(O)CCCCCNC(=O)CCC(=O)N(O)CCOCCNC(=O)CCC(=O)N(O)CCCCCN1`, the Potency result is “inactive”. The same measure, in the same setting: the same measure for `C/C=C/c1ccc(O[C@@H]2O[C@H](CO)[C@@H](O)[C@H](O)[C@H]2O)c(OC)c1`: “inactive”. On to `CC1(C)CC[C@]2(C(=O)O[C@@H]3O[C@H](CO[C@@H]4O[C@H](CO)[C@@H](O)[C@H](O)[C@H]4O[C@@H]4O[C@H](CO)[C@H](O)[C@H](O)[C@H]4O)[C@@H](O)[C@H](O[C@@H]4O[C@H](CO)[C@@H](O)[C@H](O)[C@H]4O)[C@H]3O)CC[C@]3(C)C(=CCC4[C@@]5(C)CC[C@H](O[C@@H]6OC[C@@H](O)[C@H](O)[C@H]6O)[C@@](C)(C(=O)O)C5CC[C@]43C)[C@@H]2C1` (some centres not stated), for which the activity change, negative = viability loss is -8.77% [at 9.23 µM].

As to `C[C@@H]1CC[C@]2(C(=O)O[C@@H]3O[C@H](CO)[C@@H](O)[C@H](O)[C@H]3O)CC[C@]3(C)C(=CCC4[C@@]5(C)C[C@@H](O)[C@H](O)[C@](C)(C(=O)O)C5CC[C@]43C)[C@@H]2[C@]1(C)O` (some centres not stated), the Potency entry was “inactive”.

Take `COC(=O)c1cc(OC)c(O[C@@H]2O[C@@H](C)[C@H](O)[C@@H](O)[C@H]2O)c(OC)c1`: the Potency entry was “inactive”. Consider `N[C@@]1(C(=O)O)CC[C@H]2[C@H](C(=O)O)[C@H]21`, for which the Potency entry is “inactive”. On to `O=C(O)c1cn(C2CC2)c2cc(N3C[C@@H]4C[C@H]3CN4)c(F)cc2c1=O`, for which the Potency entry is “inactive”. Turning to `CC1=C2C[C@H]3O[C@@]3(C)CCC3O[C@@]3(C)C[C@@]2(O)OC1=O` (some centres not stated), the Potency entry was “inactive”. On to `CC1OC(OC2C(C)OC(OC3C(OC(=O)C45CCC(C)(C)CC4C4=CCC6C7(C)CCC(OC8OC(C(=O)O)C(O)C(O)C8OC8OC(CO)C(O)C(OC9OC(C)C(O)C(O)C9O)C8O)C(C)(CO)C7CCC6(C)C4(C)CC5)OC(CO)C(O)C3O)C(O)C2O)C(O)C(O)C1O` (configuration not stated), for which the activity change, negative = viability loss is 2.43% [at 9.23 µM].
